Measured values published in the supplement of paper PMC10849652.
Targets with a hit are over-represented here; the source holds about 8,800 in all. About 0.5% of all pairs of compound and target were hits. Values without a mark were called inactive.

How the values were obtained:
Test in all cases: log2 fold change, soluble protein after heating vs DMSO (PISA); higher = thermal stabilisation; K562 lysate, 10 uM; active = over 0.2 and 3.5 SD of the protein, either way, in both replicates (recomputed)
lapatinib = compound: CS(=O)(=O)CCNCc1ccc(-c2ccc3ncnc(Nc4ccc(OCc5cccc(F)c5)c(Cl)c4)c3c2)o1 [lapatinib]
In short: (§1)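 The values are log-two fold changes in thermal stability compared with solvent controls and come from duplicates. They were obtained by TMTpro 16plex LC-MS/MS, with channel sums equalised, on the supernatant after 21,000xg for 90 min. That supernatant came from crude K562 extract at 1 mg/mL protein treated with 10 μM compound for 30 min, heated for 3 min across 48°C-58°C, pooled and brought to 0.5% NP-40 at 4°C.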

pictilisib = compound: CS(=O)(=O)N1CCN(Cc2cc3nc(-c4cccc5[nH]ncc45)nc(N4CCOCC4)c3s2)CC1 [pictilisib]
In short: as §1

crizotinib = compound: C[C@@H](Oc1cc(-c2cnn(C3CCNCC3)c2)cnc1N)c1c(Cl)ccc(F)c1Cl [crizotinib]
In short: as §1

duvelisib = compound: C[C@H](Nc1ncnc2nc[nH]c12)c1cc2cccc(Cl)c2c(=O)n1-c1ccccc1 [duvelisib]
In short: as §1

tozasertib = compound: Cc1cc(Nc2cc(N3CCN(C)CC3)nc(Sc3ccc(NC(=O)C4CC4)cc3)n2)n[nH]1 [tozasertib]
In short: as §1

doramapimod = compound: Cc1ccc(-n2nc(C(C)(C)C)cc2NC(=O)Nc2ccc(OCCN3CCOCC3)c3ccccc23)cc1 [doramapimod]
In short: as §1

bafetinib = compound: Cc1ccc(NC(=O)c2ccc(CN3CC[C@H](N(C)C)C3)c(C(F)(F)F)c2)cc1Nc1nccc(-c2cncnc2)n1 [bafetinib]
In short: as §1

dasatinib = compound: Cc1nc(Nc2ncc(C(=O)Nc3c(C)cccc3Cl)s2)cc(N2CCN(CCO)CC2)n1 [dasatinib]
In short: as §1

[1] = compound: Cn1cc(-c2ccc3c(c2)CCN3C(=O)Cc2cccc(C(F)(F)F)c2)c2c(N)ncnc21
In short: as §1

quisinostat = compound: Cn1cc(CNCC2CCN(c3ncc(C(=O)NO)cn3)CC2)c2ccccc21 [quisinostat]
In short: as §1

[2] = compound: NC(=O)Nc1cc(-c2cccc(F)c2)sc1C(=O)N[C@H]1CCCNC1
In short: as §1

[3] = compound: NC(=O)c1cnc(N[C@@H]2CCCC[C@@H]2N)nc1Nc1cccc(-n2nccn2)c1
In short: as §1

[4] = compound: NC1(c2ccc(-c3nc4ccn5c(=O)[nH]nc5c4cc3-c3ccccc3)cc2)CCC1
In short: as §1

[5] = compound: C[C@H](C1=CC=C(C=C1)C(=O)NC2=C3C=CNC3=NC=C2)N
In short: as §1

gandotinib = compound: Cc1cc(Nc2cc(CN3CCOCC3)c3nc(C)c(Cc4ccc(Cl)cc4F)n3n2)n[nH]1 [gandotinib]
In short: as §1

[6] = compound: Cc1cccc(CC(=O)N2CCc3c2ccc(-c2cn(C)c4ncnc(N)c24)c3F)n1
In short: as §1

nilotinib = compound: Cc1cn(-c2cc(NC(=O)c3ccc(C)c(Nc4nccc(-c5cccnc5)n4)c3)cc(C(F)(F)F)c2)cn1 [nilotinib]
In short: as §1

[7] = compound: Cc1nc(Nc2n[nH]c3c2CN(C(=O)N[C@H](CN(C)C)c2ccccc2)C3(C)C)c2sccc2n1
In short: as §1

[8] = compound: Cc1ncc(-c2ccnc(Nc3ccc(S(C)(=O)=O)cc3)n2)n1C(C)C
In short: as §1

tipifarnib = compound: Cn1cncc1[C@@](N)(c1ccc(Cl)cc1)c1ccc2c(c1)c(-c1cccc(Cl)c1)cc(=O)n2C [tipifarnib]
In short: as §1

Chain of UniProt P49336 (P49336 whole entry, looked up): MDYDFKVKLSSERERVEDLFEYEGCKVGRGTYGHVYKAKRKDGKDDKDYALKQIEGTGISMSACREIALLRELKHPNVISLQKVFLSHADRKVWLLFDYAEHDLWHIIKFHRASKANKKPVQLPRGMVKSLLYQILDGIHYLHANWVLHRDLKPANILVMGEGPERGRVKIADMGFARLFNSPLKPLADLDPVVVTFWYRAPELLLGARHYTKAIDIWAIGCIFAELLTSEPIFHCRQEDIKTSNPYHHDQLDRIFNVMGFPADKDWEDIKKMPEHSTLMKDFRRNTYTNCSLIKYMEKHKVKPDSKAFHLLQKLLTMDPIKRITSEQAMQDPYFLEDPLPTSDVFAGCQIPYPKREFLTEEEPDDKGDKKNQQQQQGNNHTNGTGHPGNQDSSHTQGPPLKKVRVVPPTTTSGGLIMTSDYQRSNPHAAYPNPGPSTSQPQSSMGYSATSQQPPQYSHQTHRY
Chain of UniProt P46527 (P46527 whole entry, looked up): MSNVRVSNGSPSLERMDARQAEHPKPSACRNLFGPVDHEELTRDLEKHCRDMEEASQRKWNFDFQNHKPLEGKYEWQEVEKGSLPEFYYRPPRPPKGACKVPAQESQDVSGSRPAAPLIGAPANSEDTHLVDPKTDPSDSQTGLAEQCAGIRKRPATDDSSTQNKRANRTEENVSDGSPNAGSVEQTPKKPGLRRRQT
Chain of UniProt Q13825 (Q13825 whole entry, looked up): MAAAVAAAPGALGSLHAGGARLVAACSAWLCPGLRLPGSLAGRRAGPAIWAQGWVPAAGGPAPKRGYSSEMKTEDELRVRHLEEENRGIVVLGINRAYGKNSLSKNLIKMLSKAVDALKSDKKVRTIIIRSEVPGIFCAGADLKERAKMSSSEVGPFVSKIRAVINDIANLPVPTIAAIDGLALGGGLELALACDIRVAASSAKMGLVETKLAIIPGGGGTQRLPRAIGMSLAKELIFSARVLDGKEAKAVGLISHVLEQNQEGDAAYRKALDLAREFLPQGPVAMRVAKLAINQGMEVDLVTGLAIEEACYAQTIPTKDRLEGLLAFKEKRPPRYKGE
Chain of UniProt P11274 (P11274 whole entry, looked up): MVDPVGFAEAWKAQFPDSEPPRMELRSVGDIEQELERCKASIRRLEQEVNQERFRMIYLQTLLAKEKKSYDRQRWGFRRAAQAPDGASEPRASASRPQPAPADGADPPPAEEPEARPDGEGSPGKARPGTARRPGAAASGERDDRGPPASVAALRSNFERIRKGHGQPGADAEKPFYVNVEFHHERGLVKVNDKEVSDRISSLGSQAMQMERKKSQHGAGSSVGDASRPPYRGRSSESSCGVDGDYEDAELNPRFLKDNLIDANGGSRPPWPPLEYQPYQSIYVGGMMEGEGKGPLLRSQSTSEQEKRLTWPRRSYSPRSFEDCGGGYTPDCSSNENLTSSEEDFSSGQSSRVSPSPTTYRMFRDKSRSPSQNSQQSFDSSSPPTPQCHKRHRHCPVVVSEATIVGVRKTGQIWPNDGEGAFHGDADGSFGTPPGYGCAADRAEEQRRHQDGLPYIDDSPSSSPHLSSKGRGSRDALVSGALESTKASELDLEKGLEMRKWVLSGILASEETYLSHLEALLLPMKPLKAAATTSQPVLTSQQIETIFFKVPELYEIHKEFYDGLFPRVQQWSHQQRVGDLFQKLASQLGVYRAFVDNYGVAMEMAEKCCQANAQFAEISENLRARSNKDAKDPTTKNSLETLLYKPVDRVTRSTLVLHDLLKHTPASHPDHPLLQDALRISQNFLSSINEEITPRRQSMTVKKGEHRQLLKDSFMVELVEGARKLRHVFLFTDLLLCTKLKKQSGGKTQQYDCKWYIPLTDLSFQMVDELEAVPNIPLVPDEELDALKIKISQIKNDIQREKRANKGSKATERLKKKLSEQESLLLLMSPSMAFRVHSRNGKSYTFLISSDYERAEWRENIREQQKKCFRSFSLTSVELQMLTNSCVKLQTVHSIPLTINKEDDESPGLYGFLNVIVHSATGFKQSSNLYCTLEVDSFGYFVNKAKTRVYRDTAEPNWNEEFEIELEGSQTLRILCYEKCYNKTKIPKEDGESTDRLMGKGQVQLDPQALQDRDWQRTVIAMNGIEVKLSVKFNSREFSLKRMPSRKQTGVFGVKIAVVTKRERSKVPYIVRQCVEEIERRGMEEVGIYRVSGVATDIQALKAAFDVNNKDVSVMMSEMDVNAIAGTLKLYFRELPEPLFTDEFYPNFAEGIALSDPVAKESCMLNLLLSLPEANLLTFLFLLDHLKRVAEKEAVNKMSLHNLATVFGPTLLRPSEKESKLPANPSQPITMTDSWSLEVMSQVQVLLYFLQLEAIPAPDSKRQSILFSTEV
Chain of UniProt O60566 (O60566 whole entry, looked up): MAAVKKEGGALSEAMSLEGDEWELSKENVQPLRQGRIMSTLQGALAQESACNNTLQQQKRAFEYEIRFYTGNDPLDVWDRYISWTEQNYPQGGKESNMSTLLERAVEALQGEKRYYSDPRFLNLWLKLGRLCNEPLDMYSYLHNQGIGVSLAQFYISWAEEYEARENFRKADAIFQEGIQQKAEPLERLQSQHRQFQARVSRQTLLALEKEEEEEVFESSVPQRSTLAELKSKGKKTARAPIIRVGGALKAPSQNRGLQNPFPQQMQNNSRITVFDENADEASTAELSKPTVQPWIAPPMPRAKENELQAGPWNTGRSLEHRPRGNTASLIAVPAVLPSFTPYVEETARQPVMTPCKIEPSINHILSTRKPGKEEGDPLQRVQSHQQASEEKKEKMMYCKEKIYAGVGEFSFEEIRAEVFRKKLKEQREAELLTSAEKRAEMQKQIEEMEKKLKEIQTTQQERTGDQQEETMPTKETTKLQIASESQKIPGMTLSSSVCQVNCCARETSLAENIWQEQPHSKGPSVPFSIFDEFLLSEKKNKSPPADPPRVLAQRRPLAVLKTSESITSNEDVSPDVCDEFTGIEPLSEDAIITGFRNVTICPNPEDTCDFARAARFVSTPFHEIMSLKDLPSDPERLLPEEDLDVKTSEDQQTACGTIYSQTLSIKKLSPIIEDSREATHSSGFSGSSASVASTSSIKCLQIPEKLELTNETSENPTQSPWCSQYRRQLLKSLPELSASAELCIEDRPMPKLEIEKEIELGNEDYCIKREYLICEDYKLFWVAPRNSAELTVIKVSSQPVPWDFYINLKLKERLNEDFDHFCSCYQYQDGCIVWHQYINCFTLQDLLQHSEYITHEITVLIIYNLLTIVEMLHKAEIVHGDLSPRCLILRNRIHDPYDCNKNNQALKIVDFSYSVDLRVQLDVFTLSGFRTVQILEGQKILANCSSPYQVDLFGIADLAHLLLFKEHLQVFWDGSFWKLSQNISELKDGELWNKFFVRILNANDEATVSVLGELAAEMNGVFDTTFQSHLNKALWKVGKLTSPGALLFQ
Chain of UniProt O75419 (O75419 whole entry, looked up): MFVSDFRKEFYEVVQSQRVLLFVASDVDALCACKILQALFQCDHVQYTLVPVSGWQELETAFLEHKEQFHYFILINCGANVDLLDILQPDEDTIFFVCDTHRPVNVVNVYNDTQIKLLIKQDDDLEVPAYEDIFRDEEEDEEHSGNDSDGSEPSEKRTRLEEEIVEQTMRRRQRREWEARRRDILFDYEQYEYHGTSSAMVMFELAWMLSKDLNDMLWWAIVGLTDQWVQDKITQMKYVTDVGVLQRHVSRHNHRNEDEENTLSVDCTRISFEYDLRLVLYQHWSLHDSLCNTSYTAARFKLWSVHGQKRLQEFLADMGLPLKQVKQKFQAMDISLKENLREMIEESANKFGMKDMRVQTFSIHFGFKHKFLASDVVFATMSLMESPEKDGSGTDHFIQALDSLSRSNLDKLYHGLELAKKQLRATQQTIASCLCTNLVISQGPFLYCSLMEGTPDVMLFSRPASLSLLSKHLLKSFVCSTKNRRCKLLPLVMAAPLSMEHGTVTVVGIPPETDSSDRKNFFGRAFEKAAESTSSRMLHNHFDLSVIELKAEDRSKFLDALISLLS
Chain of UniProt Q13554 (Q13554 whole entry, looked up): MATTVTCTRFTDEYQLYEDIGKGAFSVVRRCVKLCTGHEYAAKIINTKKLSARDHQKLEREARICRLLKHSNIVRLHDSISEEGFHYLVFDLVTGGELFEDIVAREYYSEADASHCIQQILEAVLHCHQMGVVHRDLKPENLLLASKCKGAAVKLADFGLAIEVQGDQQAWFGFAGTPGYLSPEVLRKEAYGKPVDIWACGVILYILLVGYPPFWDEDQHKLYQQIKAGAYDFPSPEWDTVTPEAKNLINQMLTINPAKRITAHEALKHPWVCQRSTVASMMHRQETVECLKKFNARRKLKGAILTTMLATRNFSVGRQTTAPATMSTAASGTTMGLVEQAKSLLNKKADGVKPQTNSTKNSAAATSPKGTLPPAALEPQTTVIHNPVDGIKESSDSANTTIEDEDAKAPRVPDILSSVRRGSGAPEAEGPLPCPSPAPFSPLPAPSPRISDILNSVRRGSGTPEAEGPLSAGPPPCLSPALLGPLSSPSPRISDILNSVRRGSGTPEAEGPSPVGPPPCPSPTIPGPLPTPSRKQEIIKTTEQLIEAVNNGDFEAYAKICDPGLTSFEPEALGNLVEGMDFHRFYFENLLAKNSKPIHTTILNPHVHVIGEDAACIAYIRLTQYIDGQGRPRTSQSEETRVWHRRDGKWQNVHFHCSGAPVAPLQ
Chain of UniProt P20248 (P20248 whole entry, looked up): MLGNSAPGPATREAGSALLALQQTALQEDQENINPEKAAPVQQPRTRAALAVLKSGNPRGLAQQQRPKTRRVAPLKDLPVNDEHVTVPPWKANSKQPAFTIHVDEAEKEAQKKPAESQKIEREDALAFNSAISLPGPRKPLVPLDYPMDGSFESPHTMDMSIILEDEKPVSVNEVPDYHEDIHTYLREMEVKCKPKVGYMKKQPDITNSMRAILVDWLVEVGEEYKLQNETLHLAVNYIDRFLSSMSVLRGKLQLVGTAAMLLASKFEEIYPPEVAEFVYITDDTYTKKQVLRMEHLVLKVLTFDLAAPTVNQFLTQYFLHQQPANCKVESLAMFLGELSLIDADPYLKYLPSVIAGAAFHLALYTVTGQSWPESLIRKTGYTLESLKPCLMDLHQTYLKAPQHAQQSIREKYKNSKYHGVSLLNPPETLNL

Target	log2 fold change (lapatinib)	log2 fold change (pictilisib)	log2 fold change (crizotinib)	log2 fold change (duvelisib)	log2 fold change (tozasertib)	log2 fold change (doramapimod)	log2 fold change (bafetinib)	log2 fold change (dasatinib)	log2 fold change [1]	log2 fold change (quisinostat)	log2 fold change [2]	log2 fold change [3]	log2 fold change [4]	log2 fold change [5]	log2 fold change (gandotinib)	log2 fold change [6]	log2 fold change (nilotinib)	log2 fold change [7]	log2 fold change [8]	log2 fold change (tipifarnib)
C16orf70 (UniProt Q9BSU1)	-0.002	-0.076	0.058	-0.013	0.018	0.116	-0.045	0.042	-0.091	0.036	-0.005	-0.001	0.009							
AUH (UniProt Q13825)	0.165	-0.131	0.012	0.135	0.455 (active)	0.023	-0.003	-0.274	0.14	-0.002	-0.018	0.193	-0.066	0.144	-0.117	-0.345				
CASP6 (UniProt P55212)	0.024	-0.004	0.009	0.003	0.022	0.013	0.054	0.005	-0.001	0.013	-0.034	0.003	0.023	0.195	-0.02	-0.038	0.018	0.017	-0.026	-0.027
CEBPZOS (UniProt A8MTT3)	-0.001		-0.025	0.035	0.039	0.177		0.053	0.044	0.02	-0.039	-0.004	-0.008	-0.352	-0.044	0.203 (active)	0.069	-0.01	0.024	-0.017
BCR (UniProt P11274)	-0.02	-0.032	0.034	-0.049	0.031	-0.047	0.019	0.043	-0.018	-0.044		0.028	0.016	-0.064	-0.013	0.1	0.108	0.021	-0.017	-0.015
ATXN2 (UniProt F8WB05)	0.06	0.005	-0.023	-0.065	0.043	-0.12	0.045	0.035	-0.058	-0.208	-0.025	0.025	-0.394	0.087	-0.028	0.001				
CDK2 (UniProt P24941)	-0.026	0.028	0	-0.026	0.008	0.004	0.042	0.018	0.01	-0.077	0.005	0.067	-0.012		0.403 (active)	-0.001	-0.01			0.011
C8orf37 (UniProt Q96NL8)	-0.095	0.006	0.043	0.046	0.006	0.043	0.09	0.083	0.056	0.004	-0.01	0.298	0.029	-0.559 (active)	-0.06	0.238				
CCDC22 (UniProt O60826)	-0.002	-0.017	-0.036	-0.016	0.03	0.023	-0.035	-0.055	-0.006	-0.006	0.041	0.025	-0.017	-0.014	-0.056	-0.005	0.007	-0.018	-0.005	0.012
CDK8 (UniProt P49336)	-0.035	-0.033	-0.032	-0.075		0.322	-0.043	-0.054	-0.032	-0.05	0.018	-0.006	-0.033	0.129	-0.065	0.119	-0.025	-0.037	0.119	-0.209
CASP7 isoform 3 (UniProt P55210)	-0.055	0.037	-0.07	0.009	0.049	0.029	-0.054	-0.091	0.226	-0.016	0.022	0.106	0.063				-0.042	0.01	0.05	0.049
CAMK2B (UniProt Q13554)	0.024	0.053		-0.011	-0.046	-0.03	0.003	-0.055	0.023	-0.205	0.295	0.089	-0.045	-0.045	0.072	0.055	-0.026	0.399 (active)	0.026	-0.035
C6orf120 (UniProt Q7Z4R8)	-0.113	0.032		-0.036			0.045	-0.007	0.147			0.017	0.041	-0.03	-0.037	-0.169				
CD80 (UniProt P33681)	0.122		-0.007	0.104	0.088	-0.008		-0.015	0.039	0.025	-0.002	0.086	-0.03	0.395 (active)	-0.086	0.016	0.259	-0.065	-0.333	0.023
CDKN1B (UniProt P46527)	0.083	-0.043	0.139	-0.06	-0.005	-0.04	-0.106	0.021	0.034	0.393 (active)	-0.122	-0.035	0.045	0.047	-0.161	-0.059				
CDC45 isoform 3 (UniProt O75419)	-0.036	-0.014	-0.009	-0.007	0	-0.002	-0.077	-0.044	0.038	0.015	0.047	0.003	-0.058	0.023	-0.079	-0.018	-0.022	0.013	-0.003	-0.022
BUB1B isoform 3 (UniProt O60566)	0.009	-0.038	-0.059	0.024	-0.01	0.019	-0.029	-0.015	0.024	-0.076	0.028	-0.003	-0.004	0.007	-0.04	0.035	0.007	-0.012	0.014	-0.013
CCNA2 (UniProt P20248)	-0.004	-0.029	-0.035	0.019	-0.073	0.059	0.027	0.04	-0.051	-0.086	0.005	0.063	-0.021	-0.092	0.091	0.049	-0.014	0.064	0.234 (active)	-0.015
